Source: the supplement of paper PMC11732987, “Enantioselective OTUD7B fragment discovery through chemoproteomics screening and high-throughput optimisation” (Communications Chemistry, 2025)

How the values were obtained:
Assay in all cases: log2 ratio of Biotin-Ahx-Ub-VS probe labelling (fragment/DMSO); higher = less target engagement (more negative = stronger competition), active = hit call of the paper (q ≤ 0.05, log2 ratio ≤ -1)
Settings in all cases: compound concentration: 200 uM; treatment time: 3 h
USP42 = biological target: T1, USP42 (UniProt Q9H9J4)
T1 sequence (whole entry): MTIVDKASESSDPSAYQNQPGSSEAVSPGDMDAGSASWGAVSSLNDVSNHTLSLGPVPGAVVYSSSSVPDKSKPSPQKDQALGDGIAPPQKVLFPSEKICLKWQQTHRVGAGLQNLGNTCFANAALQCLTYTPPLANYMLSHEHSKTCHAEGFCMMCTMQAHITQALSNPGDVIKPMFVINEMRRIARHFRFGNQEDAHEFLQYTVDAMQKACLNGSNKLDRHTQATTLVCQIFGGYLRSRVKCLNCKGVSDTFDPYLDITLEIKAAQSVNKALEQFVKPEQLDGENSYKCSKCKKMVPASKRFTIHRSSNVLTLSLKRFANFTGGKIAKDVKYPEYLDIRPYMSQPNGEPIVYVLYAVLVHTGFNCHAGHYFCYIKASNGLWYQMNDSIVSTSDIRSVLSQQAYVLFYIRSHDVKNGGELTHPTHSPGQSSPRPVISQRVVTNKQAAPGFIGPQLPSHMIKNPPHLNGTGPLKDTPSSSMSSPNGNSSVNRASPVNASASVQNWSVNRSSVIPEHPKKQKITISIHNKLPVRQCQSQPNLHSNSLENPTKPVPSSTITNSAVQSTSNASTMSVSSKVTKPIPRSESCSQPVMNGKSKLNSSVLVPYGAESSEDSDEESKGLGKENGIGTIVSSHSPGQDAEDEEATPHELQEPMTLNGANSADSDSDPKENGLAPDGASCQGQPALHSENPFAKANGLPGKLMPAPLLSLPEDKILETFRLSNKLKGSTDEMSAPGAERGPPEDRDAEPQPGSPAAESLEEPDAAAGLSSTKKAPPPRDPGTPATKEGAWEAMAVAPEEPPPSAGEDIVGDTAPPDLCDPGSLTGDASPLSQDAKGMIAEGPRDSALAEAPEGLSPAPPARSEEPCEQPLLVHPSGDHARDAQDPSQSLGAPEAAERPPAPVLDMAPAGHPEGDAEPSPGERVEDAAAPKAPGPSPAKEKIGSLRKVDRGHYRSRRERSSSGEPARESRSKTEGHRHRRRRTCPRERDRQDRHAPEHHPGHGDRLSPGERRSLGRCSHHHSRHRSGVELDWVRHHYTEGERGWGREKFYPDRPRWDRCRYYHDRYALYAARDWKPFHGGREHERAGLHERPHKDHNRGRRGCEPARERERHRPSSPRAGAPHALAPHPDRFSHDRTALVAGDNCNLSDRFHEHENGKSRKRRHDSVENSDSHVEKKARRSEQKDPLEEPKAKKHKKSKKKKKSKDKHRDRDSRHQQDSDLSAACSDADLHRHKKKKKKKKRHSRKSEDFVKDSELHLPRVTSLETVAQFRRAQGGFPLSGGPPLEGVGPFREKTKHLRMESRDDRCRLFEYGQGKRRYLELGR
Outline: (§1)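 Each value is an average log2 ratio of fragment to vehicle, tested by unpaired t-test. The underlying Spectronaut label-free quantities were global-median-normalised, and only proteins with ≥2 unique peptides were included. Triplicate HEK293T lysate samples (495 µg) were exposed to fragment at 200 µM or vehicle for 3 h, then to Biotin-Ahx-Ub-VS at 0.5 µM final for 1 h, before NeutrAvidin enrichment of labelled DUBs, LysC and trypsin digestion, and diaPASEF LC-MS/MS.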

USP46 = USP46 (UniProt P62068)
Outline: as §1

USP47 = biological target: T2, USP47 (UniProt Q96K76)
T2 sequence (whole entry): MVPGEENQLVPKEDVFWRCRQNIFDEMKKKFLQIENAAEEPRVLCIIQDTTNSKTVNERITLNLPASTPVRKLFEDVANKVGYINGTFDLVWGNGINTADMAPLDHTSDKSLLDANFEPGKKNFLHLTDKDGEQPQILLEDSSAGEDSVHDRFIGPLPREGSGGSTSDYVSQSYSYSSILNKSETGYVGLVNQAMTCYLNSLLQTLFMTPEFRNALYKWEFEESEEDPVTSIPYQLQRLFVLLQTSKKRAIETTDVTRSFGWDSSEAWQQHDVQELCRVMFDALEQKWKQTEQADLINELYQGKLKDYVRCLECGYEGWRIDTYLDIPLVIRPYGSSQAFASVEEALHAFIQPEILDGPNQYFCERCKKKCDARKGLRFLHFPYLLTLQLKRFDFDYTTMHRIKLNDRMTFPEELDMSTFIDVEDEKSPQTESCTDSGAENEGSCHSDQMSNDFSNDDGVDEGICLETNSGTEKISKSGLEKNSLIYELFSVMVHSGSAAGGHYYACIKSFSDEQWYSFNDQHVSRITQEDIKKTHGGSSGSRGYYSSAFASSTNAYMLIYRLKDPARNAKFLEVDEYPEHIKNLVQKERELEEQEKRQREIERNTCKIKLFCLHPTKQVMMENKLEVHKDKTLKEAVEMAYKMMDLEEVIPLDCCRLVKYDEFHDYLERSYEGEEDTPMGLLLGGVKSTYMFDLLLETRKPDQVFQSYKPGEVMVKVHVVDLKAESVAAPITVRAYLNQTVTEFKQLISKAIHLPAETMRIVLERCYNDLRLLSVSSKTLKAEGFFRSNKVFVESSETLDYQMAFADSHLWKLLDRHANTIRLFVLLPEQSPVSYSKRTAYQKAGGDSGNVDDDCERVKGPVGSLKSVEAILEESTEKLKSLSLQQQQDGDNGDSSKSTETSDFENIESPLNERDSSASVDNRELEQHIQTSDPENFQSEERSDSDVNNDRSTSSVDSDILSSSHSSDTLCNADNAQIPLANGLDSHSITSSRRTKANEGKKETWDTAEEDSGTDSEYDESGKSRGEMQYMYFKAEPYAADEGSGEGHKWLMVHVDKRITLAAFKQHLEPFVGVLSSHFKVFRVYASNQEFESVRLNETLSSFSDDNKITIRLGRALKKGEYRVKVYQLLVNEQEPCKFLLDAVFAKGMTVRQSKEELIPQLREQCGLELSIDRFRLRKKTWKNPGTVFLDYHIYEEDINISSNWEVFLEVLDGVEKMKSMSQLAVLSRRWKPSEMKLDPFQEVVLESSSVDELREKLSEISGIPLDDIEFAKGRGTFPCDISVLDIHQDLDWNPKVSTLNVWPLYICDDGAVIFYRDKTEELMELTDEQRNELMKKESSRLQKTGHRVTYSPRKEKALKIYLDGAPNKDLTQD
Outline: as §1

USP48 = biological target: T3, USP48 (UniProt Q86UV5)
T3 sequence (whole entry): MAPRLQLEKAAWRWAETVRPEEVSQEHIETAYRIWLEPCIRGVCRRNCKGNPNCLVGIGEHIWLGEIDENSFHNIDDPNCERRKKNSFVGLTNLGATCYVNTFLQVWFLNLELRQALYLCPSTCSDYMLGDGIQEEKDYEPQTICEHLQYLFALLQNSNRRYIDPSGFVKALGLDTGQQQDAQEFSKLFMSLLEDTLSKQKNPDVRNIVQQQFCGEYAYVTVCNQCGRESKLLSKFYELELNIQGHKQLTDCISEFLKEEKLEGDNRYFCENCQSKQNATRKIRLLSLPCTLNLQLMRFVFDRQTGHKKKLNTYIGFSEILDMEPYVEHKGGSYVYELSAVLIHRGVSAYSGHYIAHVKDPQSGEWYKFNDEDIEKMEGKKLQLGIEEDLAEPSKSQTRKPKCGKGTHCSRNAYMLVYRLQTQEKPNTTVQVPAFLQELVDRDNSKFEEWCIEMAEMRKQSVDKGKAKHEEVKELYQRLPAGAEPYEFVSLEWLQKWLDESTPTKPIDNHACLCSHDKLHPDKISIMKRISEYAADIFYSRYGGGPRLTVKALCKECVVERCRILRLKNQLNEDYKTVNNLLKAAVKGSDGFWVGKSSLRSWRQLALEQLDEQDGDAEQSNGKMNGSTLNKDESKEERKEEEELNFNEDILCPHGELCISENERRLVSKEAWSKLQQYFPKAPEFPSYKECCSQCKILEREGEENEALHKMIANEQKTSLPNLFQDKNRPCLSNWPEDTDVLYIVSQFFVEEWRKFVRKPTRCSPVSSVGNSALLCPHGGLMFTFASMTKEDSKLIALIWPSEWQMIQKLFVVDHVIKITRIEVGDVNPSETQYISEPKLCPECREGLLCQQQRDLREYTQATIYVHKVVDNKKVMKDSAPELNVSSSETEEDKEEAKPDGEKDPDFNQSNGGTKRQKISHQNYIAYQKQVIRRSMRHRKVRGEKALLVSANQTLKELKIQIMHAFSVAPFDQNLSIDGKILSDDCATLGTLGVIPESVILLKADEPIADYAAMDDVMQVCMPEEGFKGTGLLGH
Outline: as §1

USP5 = biological target: T4, USP5 (UniProt P45974)
T4 sequence (whole entry): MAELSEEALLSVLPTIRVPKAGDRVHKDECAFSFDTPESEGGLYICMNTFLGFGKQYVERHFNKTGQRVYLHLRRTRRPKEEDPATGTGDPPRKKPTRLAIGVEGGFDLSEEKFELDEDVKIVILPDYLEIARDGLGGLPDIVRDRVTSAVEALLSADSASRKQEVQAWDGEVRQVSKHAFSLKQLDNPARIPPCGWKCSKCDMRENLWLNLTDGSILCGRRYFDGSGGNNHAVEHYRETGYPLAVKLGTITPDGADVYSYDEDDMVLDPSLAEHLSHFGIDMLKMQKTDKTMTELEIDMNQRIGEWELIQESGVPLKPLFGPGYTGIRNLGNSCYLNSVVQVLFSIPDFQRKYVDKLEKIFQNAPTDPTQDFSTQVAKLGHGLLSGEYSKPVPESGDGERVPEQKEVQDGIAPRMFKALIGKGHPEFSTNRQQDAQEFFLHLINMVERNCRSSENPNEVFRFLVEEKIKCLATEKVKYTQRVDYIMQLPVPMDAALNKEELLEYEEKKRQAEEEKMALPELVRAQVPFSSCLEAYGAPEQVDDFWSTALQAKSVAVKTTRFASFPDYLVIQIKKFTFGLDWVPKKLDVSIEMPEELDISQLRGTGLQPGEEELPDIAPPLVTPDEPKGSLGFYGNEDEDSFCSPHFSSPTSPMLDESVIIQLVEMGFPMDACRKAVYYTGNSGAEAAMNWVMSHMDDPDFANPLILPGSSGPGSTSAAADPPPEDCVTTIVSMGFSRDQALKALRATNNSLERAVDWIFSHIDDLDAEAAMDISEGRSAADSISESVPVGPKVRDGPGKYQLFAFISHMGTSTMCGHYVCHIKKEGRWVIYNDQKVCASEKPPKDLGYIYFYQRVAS
Outline: as §1

USP54 = USP54 (UniProt Q70EL1)
Outline: as §1

USP7 = USP7 (UniProt Q93009)
Outline: as §1

USP8 = biological target: T5, USP8 (UniProt P40818)
T5 sequence (whole entry): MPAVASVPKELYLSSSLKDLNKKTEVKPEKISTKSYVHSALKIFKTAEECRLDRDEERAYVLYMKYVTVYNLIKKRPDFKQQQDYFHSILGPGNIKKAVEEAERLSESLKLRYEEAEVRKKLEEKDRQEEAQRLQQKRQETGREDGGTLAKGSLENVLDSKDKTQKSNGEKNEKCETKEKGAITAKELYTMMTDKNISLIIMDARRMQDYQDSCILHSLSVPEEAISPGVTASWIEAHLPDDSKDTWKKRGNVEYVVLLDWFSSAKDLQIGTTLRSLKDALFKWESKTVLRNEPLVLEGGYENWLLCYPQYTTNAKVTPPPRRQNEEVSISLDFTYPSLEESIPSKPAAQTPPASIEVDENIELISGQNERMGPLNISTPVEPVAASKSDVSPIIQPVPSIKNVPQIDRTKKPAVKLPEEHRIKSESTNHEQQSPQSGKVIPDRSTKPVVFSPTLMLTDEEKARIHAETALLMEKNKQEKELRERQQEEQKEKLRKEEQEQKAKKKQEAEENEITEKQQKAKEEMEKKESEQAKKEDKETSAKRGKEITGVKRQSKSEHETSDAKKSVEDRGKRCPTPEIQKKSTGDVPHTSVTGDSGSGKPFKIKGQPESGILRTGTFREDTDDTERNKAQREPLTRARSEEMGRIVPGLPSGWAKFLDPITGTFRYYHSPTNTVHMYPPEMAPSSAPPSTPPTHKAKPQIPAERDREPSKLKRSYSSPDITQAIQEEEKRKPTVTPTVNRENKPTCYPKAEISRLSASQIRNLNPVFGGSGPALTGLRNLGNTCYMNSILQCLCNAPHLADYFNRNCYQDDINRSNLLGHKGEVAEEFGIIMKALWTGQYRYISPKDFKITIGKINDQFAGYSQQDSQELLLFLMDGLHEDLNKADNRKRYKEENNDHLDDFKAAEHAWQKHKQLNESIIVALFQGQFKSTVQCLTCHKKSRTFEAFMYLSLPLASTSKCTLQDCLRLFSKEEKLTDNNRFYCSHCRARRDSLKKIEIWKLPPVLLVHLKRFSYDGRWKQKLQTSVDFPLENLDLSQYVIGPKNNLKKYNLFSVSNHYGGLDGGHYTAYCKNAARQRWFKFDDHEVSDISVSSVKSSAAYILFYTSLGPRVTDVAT
Outline: as §1

USP9X = USP9X (UniProt Q93008)
Outline: as §1

UniProt O00487 = biological target: UniProt O00487
Outline: as §1

Measured: log2 ratio of Biotin-Ahx-Ub-VS probe labelling

USP46, sequence (P62068 whole entry): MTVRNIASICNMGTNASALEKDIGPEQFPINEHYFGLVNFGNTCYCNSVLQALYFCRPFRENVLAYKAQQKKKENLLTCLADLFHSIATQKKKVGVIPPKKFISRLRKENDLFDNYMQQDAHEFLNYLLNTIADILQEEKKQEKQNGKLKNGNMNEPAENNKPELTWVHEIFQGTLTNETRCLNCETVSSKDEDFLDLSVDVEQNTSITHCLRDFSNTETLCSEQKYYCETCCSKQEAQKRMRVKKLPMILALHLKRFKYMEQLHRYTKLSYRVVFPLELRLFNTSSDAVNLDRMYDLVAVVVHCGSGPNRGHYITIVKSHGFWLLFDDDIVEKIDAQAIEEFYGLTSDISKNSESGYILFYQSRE
USP7, sequence (Q93009 whole entry, looked up): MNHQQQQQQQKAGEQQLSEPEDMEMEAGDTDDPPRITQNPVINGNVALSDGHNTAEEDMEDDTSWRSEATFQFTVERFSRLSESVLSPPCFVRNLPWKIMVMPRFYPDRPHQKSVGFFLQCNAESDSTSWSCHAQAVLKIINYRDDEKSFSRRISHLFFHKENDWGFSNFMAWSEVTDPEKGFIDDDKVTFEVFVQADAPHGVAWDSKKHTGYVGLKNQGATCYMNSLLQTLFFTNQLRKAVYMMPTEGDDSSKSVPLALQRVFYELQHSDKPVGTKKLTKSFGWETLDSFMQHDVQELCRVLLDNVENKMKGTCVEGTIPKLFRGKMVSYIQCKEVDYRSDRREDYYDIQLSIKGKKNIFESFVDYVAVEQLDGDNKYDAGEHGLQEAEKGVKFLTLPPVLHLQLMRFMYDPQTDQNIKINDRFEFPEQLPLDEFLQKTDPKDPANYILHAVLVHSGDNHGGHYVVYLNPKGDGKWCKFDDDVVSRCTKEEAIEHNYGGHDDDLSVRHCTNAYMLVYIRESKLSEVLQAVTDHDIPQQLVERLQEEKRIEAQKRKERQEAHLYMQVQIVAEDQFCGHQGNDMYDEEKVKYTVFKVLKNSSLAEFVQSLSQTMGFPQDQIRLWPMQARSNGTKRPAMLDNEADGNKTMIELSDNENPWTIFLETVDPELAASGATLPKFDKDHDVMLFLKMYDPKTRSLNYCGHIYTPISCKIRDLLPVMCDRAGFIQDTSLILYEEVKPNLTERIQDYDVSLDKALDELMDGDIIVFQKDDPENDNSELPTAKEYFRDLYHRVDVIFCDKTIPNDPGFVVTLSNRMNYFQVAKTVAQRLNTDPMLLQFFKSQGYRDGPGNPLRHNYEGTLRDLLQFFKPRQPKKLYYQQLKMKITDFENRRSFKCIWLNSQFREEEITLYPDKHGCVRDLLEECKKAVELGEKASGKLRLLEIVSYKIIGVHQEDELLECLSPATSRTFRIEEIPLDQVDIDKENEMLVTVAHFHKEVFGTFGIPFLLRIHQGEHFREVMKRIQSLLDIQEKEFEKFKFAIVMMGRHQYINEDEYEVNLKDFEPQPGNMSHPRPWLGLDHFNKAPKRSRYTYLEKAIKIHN
USP54, sequence (Q70EL1 whole entry): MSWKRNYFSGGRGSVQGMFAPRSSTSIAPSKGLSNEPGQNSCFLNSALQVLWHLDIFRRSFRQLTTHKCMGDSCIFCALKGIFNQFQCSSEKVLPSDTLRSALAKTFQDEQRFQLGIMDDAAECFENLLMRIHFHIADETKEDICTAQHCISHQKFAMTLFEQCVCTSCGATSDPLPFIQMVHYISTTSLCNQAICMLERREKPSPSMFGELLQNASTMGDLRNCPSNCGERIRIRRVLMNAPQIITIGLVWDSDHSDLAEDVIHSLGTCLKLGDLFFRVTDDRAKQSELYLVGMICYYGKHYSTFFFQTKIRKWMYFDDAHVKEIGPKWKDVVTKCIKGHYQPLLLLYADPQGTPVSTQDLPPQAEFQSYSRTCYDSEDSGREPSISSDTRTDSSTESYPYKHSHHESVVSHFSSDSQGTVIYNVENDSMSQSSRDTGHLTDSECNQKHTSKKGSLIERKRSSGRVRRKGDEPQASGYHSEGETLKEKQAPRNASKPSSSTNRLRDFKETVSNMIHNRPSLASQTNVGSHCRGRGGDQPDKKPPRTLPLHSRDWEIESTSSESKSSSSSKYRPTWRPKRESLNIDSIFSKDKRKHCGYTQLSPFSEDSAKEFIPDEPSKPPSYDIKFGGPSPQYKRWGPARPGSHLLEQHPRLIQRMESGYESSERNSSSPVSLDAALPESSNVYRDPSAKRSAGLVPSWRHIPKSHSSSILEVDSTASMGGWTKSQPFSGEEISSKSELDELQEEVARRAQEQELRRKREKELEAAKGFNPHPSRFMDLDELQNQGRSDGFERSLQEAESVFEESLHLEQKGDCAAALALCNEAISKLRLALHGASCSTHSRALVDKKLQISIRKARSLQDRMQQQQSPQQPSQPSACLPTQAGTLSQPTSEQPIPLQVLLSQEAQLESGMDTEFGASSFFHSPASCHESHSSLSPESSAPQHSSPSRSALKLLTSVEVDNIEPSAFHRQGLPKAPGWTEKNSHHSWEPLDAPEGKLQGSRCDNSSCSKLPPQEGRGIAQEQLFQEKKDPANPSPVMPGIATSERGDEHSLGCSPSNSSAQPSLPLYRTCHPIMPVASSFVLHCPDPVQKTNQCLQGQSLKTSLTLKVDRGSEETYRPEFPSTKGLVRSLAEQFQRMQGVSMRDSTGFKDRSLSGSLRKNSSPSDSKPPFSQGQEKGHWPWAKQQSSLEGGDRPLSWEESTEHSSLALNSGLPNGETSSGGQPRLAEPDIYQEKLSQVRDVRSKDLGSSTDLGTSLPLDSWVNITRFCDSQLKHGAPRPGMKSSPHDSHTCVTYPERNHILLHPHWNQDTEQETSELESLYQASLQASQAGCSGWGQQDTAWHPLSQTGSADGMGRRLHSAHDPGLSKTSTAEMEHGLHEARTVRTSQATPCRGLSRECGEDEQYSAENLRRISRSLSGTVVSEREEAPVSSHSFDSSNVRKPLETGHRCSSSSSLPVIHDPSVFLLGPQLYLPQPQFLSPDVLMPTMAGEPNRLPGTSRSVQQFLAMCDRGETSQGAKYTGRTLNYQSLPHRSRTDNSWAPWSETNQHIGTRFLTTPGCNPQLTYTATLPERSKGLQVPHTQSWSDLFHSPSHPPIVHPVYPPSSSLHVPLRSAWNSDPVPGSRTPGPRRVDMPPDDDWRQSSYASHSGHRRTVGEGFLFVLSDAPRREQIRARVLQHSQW
UniProt O00487, sequence (O00487 whole entry): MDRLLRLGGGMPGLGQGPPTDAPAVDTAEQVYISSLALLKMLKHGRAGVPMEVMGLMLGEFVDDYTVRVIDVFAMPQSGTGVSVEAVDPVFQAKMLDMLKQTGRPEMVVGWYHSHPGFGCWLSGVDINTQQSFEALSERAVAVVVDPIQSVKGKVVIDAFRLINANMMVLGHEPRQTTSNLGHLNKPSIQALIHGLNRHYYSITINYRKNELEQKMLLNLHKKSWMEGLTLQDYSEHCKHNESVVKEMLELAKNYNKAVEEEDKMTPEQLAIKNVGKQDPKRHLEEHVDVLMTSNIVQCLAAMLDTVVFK

O=C(CCl)N(Cc1ccsc1)C1CC1
active: USP48 -1.14 | USP7 -1.25
inactive: USP42 -0.0609 | USP46 0.201 | USP47 -0.631 | USP5 0.243 | USP54 0.171 | USP8 0.0752 | USP9X -0.139 | UniProt O00487 0.0101
